Assay [1] addresses Dual specificity protein kinase CLK3 (Homo sapiens) (UniProt P49761). The following applies: at 1 µM.
Assay [2] concerns the target Dual specificity tyrosine-phosphorylation-regulated kinase 1A (Homo sapiens) (UniProt Q13627). The following applies: at 0.1 µM.
Assay [3] shares this target. The following applies: at 1 µM.
Assay [4] concerns the target Dual specificity tyrosine-phosphorylation-regulated kinase 1B (Homo sapiens) (UniProt Q9Y463). The following applies: at 0.1 µM.
The target is the same in assay [5]. The following applies: at 1 µM.
Assay [6] deals with T1, Dual specificity tyrosine-phosphorylation-regulated kinase 2 (Homo sapiens) (UniProt Q92630).
T1 sequence (whole entry): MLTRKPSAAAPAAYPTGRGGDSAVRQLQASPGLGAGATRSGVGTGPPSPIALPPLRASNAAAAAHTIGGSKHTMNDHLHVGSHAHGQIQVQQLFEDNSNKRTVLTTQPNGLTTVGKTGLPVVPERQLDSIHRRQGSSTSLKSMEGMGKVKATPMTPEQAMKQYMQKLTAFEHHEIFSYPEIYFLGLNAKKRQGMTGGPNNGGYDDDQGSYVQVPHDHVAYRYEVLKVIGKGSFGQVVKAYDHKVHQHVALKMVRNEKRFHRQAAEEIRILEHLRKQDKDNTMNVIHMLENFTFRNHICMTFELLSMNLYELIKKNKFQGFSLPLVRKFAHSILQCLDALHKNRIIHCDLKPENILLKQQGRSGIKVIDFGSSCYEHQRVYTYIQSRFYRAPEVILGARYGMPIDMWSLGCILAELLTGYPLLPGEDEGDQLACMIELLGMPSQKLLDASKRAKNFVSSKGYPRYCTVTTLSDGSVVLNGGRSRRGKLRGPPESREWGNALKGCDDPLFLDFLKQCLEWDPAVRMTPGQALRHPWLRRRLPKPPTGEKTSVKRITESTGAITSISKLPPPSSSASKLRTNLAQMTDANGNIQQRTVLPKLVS
Conditions: at 0.1 µM.

Assay [7] deals with T1, Dual specificity tyrosine-phosphorylation-regulated kinase 2 (Homo sapiens). The following applies: at 1 µM.
Assay [8] addresses Glycogen synthase kinase-3 alpha (Homo sapiens) (UniProt P49840). Conditions: at 0.1 µM.
For assay [9] the target is unchanged. The following applies: at 1 µM.
Assay [10] deals with Glycogen synthase kinase-3 beta (Homo sapiens) (UniProt P49841). Conditions: at 0.1 µM.
Assay [11] shares this target. The following applies: at 1 µM.
Assay [12] deals with Homeodomain-interacting protein kinase 1 (Homo sapiens) (UniProt Q86Z02). Conditions: at 0.1 µM.
Assay [13] has the same target. Conditions: at 1 µM.
Assay [14] addresses T2, Homeodomain-interacting protein kinase 4 (Homo sapiens) (UniProt Q8NE63).
T2 sequence (whole entry): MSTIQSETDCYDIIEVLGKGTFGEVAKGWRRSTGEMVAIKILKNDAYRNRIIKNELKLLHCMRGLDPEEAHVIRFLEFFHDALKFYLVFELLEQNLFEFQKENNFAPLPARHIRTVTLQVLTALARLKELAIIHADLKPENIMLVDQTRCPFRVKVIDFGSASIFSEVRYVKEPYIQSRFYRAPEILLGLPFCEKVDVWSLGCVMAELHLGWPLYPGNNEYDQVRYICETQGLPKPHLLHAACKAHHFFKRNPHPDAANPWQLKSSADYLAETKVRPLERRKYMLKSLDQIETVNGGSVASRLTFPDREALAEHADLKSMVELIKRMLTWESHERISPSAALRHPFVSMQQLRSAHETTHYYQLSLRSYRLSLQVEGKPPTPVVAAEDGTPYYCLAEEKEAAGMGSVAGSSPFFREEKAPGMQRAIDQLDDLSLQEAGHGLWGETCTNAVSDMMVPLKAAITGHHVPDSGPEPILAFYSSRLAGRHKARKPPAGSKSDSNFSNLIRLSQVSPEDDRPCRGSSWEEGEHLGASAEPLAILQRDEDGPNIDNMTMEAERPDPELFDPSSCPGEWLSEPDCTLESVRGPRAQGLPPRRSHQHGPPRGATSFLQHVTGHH
The following applies: at 0.1 µM.

The target in assay [15] is T2, Homeodomain-interacting protein kinase 4 (Homo sapiens). The following applies: at 1 µM.
For assay [16], the target named is Mitogen-activated protein kinase 9 (Homo sapiens) (UniProt P45984). The following applies: at 0.1 µM.
For assay [17] the target is unchanged. Conditions: at 1 µM.
The target in assay [18] is Mitogen-activated protein kinase 1 (Homo sapiens) (UniProt P28482). The following applies: at 0.1 µM.
The target is the same in assay [19]. The following applies: at 1 µM.
The target of assay [20] is Mitogen-activated protein kinase 3 (Homo sapiens) (UniProt P27361). Conditions: at 0.1 µM.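 Also: each value is a mean inhibition figure.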
Sequence of Mitogen-activated protein kinase 3 (Homo sapiens) (P27361 whole entry): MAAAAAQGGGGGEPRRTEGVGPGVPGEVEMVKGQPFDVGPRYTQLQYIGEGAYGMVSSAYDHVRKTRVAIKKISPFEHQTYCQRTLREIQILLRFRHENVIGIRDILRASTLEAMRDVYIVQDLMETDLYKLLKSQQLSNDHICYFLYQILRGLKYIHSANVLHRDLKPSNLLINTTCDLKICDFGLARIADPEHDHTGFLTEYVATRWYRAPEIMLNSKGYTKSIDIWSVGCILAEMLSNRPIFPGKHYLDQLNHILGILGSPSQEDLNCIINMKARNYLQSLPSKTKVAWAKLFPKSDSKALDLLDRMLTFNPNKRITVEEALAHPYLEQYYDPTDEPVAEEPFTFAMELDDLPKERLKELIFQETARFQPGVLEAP

Sequence of Mitogen-activated protein kinase 1 (Homo sapiens) (P28482 whole entry): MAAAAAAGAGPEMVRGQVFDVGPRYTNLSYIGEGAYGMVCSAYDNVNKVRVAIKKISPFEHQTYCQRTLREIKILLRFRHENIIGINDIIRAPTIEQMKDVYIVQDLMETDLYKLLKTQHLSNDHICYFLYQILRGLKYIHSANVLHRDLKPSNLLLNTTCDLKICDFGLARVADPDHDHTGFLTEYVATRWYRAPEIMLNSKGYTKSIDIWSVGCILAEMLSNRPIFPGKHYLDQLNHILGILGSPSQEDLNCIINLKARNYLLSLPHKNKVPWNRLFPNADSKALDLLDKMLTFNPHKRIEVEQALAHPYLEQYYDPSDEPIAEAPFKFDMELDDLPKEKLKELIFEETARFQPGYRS
Sequence of Dual specificity tyrosine-phosphorylation-regulated kinase 1B (Homo sapiens) (Q9Y463 whole entry, looked up): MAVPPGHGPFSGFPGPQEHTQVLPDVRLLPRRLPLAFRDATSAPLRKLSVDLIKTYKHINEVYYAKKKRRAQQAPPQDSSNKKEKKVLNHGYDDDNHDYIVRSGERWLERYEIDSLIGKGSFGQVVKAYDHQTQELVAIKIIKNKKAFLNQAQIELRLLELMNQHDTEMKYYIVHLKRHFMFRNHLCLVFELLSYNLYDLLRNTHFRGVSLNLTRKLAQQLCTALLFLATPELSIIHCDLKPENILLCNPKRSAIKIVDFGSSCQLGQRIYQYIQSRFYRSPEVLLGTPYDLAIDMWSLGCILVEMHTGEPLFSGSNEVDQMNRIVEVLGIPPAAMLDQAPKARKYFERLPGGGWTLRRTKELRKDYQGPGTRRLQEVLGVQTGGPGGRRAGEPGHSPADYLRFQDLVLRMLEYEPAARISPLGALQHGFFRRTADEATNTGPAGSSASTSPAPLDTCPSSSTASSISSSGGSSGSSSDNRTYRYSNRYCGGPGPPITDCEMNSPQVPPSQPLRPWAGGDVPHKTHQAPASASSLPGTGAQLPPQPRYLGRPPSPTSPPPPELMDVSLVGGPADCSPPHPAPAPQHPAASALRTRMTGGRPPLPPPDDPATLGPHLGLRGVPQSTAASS
Sequence of Homeodomain-interacting protein kinase 1 (Homo sapiens) (Q86Z02 whole entry, looked up): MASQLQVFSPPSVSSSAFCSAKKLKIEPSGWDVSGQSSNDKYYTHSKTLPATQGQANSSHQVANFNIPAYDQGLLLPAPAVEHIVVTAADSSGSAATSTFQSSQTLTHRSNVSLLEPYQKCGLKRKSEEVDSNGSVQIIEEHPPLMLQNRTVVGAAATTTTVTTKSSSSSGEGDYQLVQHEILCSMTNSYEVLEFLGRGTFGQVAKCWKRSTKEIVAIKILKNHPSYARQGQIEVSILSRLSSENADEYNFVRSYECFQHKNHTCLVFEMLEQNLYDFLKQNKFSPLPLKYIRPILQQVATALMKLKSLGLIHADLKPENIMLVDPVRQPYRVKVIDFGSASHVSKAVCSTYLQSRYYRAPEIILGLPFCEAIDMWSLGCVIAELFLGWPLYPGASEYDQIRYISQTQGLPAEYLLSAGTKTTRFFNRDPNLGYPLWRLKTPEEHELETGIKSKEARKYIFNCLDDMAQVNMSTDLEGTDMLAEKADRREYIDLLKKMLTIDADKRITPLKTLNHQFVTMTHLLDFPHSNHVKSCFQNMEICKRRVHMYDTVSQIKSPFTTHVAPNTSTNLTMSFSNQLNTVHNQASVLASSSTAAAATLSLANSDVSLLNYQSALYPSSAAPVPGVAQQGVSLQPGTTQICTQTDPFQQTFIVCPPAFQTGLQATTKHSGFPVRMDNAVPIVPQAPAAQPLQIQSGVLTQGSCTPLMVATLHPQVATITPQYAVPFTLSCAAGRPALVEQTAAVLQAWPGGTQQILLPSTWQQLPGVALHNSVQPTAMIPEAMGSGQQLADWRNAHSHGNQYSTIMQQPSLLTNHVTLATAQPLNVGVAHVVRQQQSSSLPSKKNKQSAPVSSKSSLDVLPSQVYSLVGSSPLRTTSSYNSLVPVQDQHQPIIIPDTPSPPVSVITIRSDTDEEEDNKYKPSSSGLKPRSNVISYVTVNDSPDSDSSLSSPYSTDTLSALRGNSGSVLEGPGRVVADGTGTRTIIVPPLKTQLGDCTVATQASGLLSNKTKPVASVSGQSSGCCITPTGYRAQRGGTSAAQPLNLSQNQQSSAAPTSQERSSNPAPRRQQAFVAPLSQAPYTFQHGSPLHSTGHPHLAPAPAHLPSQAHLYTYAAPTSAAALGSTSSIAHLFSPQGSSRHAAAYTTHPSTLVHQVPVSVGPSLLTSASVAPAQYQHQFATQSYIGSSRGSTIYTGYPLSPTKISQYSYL
Sequence of Dual specificity protein kinase CLK3 (Homo sapiens) (P49761 whole entry, looked up): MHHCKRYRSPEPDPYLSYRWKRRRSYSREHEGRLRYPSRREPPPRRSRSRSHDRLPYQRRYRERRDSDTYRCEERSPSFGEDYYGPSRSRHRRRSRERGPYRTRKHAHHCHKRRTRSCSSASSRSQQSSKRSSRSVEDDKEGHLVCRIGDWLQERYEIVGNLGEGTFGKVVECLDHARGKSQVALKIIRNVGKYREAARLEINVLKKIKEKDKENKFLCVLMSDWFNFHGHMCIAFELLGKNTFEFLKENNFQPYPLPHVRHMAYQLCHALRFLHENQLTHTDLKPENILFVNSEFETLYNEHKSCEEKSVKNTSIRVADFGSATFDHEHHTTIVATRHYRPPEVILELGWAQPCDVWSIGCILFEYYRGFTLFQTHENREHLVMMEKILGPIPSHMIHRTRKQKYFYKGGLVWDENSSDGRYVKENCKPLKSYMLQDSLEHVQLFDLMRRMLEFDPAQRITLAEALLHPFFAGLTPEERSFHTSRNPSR
Sequence of Mitogen-activated protein kinase 9 (Homo sapiens) (P45984 whole entry, looked up): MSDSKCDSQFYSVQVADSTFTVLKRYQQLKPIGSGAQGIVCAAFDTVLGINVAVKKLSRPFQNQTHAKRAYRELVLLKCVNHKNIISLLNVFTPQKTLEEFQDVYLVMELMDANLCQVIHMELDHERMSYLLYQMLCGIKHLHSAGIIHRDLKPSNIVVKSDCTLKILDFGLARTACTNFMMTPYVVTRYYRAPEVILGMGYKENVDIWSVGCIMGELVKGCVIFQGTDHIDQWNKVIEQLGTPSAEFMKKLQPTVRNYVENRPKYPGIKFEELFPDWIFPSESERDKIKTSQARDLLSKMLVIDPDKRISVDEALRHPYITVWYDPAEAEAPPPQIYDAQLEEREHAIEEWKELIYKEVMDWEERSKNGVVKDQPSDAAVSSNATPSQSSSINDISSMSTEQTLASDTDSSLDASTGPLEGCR
Sequence of Glycogen synthase kinase-3 alpha (Homo sapiens) (P49840 2-483 limits assumed): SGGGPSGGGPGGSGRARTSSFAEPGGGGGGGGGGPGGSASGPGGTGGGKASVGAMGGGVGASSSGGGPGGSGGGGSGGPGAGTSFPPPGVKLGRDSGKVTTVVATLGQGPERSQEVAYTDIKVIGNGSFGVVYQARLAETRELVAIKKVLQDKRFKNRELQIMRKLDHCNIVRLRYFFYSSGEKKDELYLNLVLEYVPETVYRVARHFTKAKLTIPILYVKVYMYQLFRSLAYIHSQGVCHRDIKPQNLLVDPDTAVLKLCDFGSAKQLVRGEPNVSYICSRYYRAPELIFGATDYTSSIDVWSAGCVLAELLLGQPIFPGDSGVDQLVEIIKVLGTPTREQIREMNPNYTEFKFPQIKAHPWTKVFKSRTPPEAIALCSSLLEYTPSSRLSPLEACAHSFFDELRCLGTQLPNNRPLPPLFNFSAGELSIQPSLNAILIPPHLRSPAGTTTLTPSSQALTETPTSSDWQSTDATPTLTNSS
Sequence of Glycogen synthase kinase-3 beta (Homo sapiens) (P49841 whole entry, looked up): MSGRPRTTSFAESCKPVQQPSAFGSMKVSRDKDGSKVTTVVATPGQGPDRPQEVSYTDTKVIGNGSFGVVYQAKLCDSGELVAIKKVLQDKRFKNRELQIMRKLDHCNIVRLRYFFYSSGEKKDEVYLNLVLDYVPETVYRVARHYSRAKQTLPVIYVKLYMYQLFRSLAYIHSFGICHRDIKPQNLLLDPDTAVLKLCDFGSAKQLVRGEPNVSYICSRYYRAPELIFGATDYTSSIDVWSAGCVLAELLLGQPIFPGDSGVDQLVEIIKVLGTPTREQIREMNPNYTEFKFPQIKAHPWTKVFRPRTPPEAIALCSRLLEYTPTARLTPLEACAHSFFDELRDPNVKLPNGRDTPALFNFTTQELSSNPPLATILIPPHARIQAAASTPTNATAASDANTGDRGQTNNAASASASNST

Consider `CCc1nn2ncccc2c1-c1ccnc(NC2CC2)n1`, for which the inhibition was 0.97% in assay [1]; 1.95% in assay [2]; 4.71% in assay [3]; 1.01% in assay [4]; 5.27% in [5]; 1.81% in assay [6]. For the same compound, the inhibition in assay [7] is 10.9%; in [8], 6.96%; in assay [9], 9.03%; in assay [10], 6.18%; in [11], 7.53%; in assay [12], -1.75%. Besides, the inhibition in [13] was 9.32%; in assay [14], 2.35%; in assay [15], 20.9%; in [16], 2.47%; in [17], 5.7%; in [18], 1.85%. Besides, the inhibition in assay [19] is 3.78%; in assay [20] it was -0.55%.

Take `CCn1c(-c2nonc2N)nc2c(C#CC(C)(C)O)nc(OC[C@H](N)c3ccccc3)cc21`: the inhibition in [1] was determined as 0.92%; in [2], 1.72%; in [3] it was 2.24%; in assay [4], 0.98%; in [5], 2.57%; in assay [6], 3.62%. Further, the inhibition in assay [7] is 4.79%; in [8] it was 36.8%; in assay [9] it was 73.6%; in [10] it was 30%; in assay [11], 71.2%; in assay [12], -1.18%. Further, the inhibition came to 12.3% in assay [13]; 3.08% in assay [14]; 6.13% in [15]; 7.43% in assay [16]; 9.81% in assay [17]; 2.37% in [18]. The inhibition in [19] was found to be 5.04%; in [20], 3.72%.

In the case of `CN1CCC(n2cnc(-c3ccc(F)cc3)c2-c2ccnc(N)n2)CC1`, the inhibition in [1] came out at 1.25%; in [2], 1.69%; in [3] it was 6.19%; in assay [4], 0.68%; in assay [5], 2.08%; in assay [6], 2.29%. In addition, the inhibition in assay [7] is 12.5%; in [8], 1.36%; in assay [9] it was 7.39%; in [10], 1.11%; in assay [11] it was 8.08%; in assay [12] it was 3.64%. Further, the inhibition in assay [13] is 24.8%; in [14], 1.91%; in assay [15] it was 16.7%; in assay [16] it was 2.6%; in [17], 11.3%; in assay [18] it was 0.3%. Further, the inhibition stood at 2.71% in [19] and 3.88% in assay [20].

`NS(=O)(=O)c1ccc(Nc2ncc(-c3ccccc3)o2)cc1`: the inhibition is 6.65% in [1]; 6.93% in assay [2]; 16% in assay [3]; 5.92% in [4]; 12.5% in assay [5]; 2.13% in [6]. In addition, the inhibition in [7] came to 8.68%; in [8], 12.9%; in assay [9] it was 43.4%; in [10], 11.4%; in [11], 35.4%; in assay [12], 9.46%. Moreover, the inhibition in assay [13] was 28.8%; in assay [14], 6.48%; in assay [15], 24.3%; in [16], 1.48%; in assay [17], 7.69%; in assay [18] it was 2.91%. In addition, the inhibition came out at 3.4% in assay [19] and 2.41% in assay [20].

For `CCN1CCC(CC(=O)Nc2n[nH]c3nnc(-c4cccc(F)c4F)cc23)CC1`, the inhibition in assay [1] was 2.16%; in assay [2], 10.4%; in assay [3] it was 53.1%; in assay [4], 7.85%; in assay [5], 46.9%; in assay [6], 1.7%. Further, the inhibition was 5.64% in assay [7]; 88.8% in assay [8]; 93.9% in assay [9]; 85% in [10]; 94.4% in [11]; -3.8% in assay [12]. The inhibition in assay [13] is 8.59%; in assay [14] it was 0.11%; in assay [15] it was 3%; in assay [16], 2.02%; in assay [17], -0.48%; in [18], 4.04%. The inhibition in assay [19] is 2.72%; in assay [20], 3.44%.

Turning to `Nc1ncc(-c2cccc(S(N)(=O)=O)c2)c2scc(-c3ccc(F)c(Cl)c3)c12`, the inhibition is 0.34% in assay [1]; 2.01% in [2]; 3.66% in assay [3]; -0.65% in [4]; 0.74% in [5]; 3.42% in assay [6]. Also, the inhibition in [7] stood at 2.46%; in assay [8], 3.06%; in assay [9], 4.87%; in assay [10], 2.78%; in [11] it was 3.65%; in [12], 0.64%. The inhibition was determined as 3.02% in [13]; 1.4% in [14]; 4.49% in assay [15]; 2.92% in assay [16]; 20.5% in assay [17]; 6.27% in assay [18]. Further, the inhibition in [19] turned out to be 7.98%; in assay [20] it was 3.4%.

In the case of `CCn1c(-c2nonc2N)nc2c(C#CC(C)(C)O)ncc(OC3CCNCC3)c21`, the inhibition was 0.2% in assay [1]; 1.61% in assay [2]; -0.11% in assay [3]; 0.14% in [4]; 1.34% in assay [5]; 2.3% in assay [6]. The inhibition in [7] was 3.89%; in assay [8], 12.3%; in assay [9], 48.9%; in assay [10] it was 10%; in [11], 51.8%; in assay [12], 0.21%. For the same compound, the inhibition was 4.91% in assay [13]; 1.04% in assay [14]; 2.64% in assay [15]; 4.13% in assay [16]; 6.93% in assay [17]; 4.51% in assay [18]. In addition, the inhibition worked out at 7.43% in assay [19] and 4.27% in assay [20].

For orientation: inhibition means the change of the read-out against control, counted positive when it falls.

Values taken from ChEMBL document CHEMBL1961873, “Compounds: GSK PKIS; Assays: Nanosyn kinase panel” (2012).
